High-throughput results from PubChem.
Only some compounds are listed: those with a hit (about 1.9% of all), similar ones and a draw of the others.
PLC-gamma1 inh: PLC-gamma1 (human) inhibition, primary screen | P19174 | purified PLC-gamma1, fluorogenic substrate, fluorescence | inhibition, % at 12.2 µM | 370,000 compounds, 0.84% hits
Target sequence (P19174 whole entry, looked up): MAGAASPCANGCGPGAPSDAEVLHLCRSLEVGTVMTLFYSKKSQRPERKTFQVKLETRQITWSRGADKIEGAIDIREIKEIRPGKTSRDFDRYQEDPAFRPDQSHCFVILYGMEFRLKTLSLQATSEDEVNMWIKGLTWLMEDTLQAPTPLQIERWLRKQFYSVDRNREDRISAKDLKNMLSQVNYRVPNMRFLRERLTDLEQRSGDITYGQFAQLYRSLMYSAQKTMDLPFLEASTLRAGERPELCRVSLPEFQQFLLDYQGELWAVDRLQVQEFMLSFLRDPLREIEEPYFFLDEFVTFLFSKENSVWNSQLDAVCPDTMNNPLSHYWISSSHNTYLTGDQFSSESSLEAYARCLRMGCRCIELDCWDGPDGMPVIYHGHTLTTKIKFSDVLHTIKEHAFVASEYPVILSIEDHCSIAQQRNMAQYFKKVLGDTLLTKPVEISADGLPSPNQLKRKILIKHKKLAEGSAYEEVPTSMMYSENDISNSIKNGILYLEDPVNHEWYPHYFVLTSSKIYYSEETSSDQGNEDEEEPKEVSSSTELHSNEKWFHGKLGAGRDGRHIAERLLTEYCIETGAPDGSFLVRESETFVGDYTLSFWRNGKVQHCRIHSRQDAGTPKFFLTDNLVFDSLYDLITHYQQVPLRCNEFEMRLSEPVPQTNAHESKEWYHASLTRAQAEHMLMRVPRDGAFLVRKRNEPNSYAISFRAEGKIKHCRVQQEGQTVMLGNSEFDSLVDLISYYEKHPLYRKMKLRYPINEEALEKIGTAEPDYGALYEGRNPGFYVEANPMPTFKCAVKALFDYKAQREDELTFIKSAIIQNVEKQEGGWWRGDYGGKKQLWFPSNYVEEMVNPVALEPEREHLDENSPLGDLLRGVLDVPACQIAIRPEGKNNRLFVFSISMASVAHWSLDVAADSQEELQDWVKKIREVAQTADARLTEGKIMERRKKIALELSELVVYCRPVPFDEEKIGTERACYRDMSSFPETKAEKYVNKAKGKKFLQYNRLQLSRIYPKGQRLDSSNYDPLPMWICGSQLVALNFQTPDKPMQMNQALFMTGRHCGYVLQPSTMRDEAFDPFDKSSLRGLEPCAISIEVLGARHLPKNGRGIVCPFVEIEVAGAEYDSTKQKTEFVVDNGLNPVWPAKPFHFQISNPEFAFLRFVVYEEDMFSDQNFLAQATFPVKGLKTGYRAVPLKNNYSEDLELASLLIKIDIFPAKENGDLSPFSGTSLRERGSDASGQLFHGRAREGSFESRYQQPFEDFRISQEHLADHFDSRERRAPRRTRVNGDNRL
MsrA inh: inhibits bovine methionine sulfoxide reductase A | purified bovine MsrA, absorbance read-out | inhibition, % at 15.5 µM | 360,000 compounds, 0.75% hits | AID 651718; in the data active means inhibition above about 4.5%;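 further: 0% = vehicle wells with enzyme and 100% = reference inhibitor wells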
MsrA act: bovine methionine sulfoxide reductase A activation; purified bovine MsrA, absorbance read-out; activation, % at 10.6 µM; 360,000 compounds, 0.3% hits; AID 602163; in the data active means activation above about 7.5%;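 further: 0% = vehicle and 100% = reference activator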
PLC-beta3 inh: PLC-beta3 (human) inhibition, primary screen | Q01970 | Purified PLC-beta3, fluorogenic substrate, fluorescence | inhibition, % at 12.2 µM | 370,000 compounds, 0.18% hits; in the data active means inhibition above about 11%;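 further: 0% = median of compound wells on plate and 100% = full blocker control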
PLCg1 ctr: PLC-gamma1 inhibition, counter-screen for PLC-beta3 hits | shares compounds with PLC-gamma1 inh | inhibition, % at 12.3 µM | purified PLC-gamma1, fluorogenic substrate, fluorescence | AID 743258 | 3,300 compounds, 3.1% hits
PLCbeta3 conf: human PLC-beta3 inhibition, confirmation; shares compounds with PLC-gamma1 inh; inhibition, % at 12.3 µM; 3,300 compounds, 1% hits; AID 743261; purified PLC-beta3, fluorogenic substrate fluorescence; in the data active means inhibition above about 11%
Starred values were filed as active, the others as inactive; . = no result shown; ! = a repeat was not active. Unless noted, no stated cut-off is given here; in the data, active means inhibition above about 9.5%; inactive means the rest.

SMILES | PLC-gamma1 inh | MsrA inh | MsrA act | PLC-beta3 inh | PLCg1 ctr | PLCbeta3 conf
O=C(ON=C1CCN(c2ccc([N+](=O)[O-])cc2)CC1)c1ccccc1 | 9.9* | 0 | 0 | 0 | -6 | -4
COc1ccc(S[C@]2(C(=O)N3CCOCC3)CC(=O)N(c3ccc(OC)cc3)[C@@H]2c2ccc(OC)cc2)cc1 | 9.7* | . | . | 2 | -5 | 0
CCN1CCN(S(=O)(=O)c2cccc3nsnc23)CC1 | 5 | 2 | -14 | 13* | -3 | 2
COC(=O)CN(n1cnnc1)S(=O)(=O)c1ccccc1Cl | 10* | 0 | -1 | 4 | 1 | 3
Cc1[nH]c2ccccc2c1/C=N/NC(=O)c1cccc(Br)c1 | . | . | -1 | . | . | .
O=C1C2C3C=CC(C4CC34)C2C(=O)N1/N=C/c1ccc(-c2ccc(Cl)cc2[N+](=O)[O-])o1 (stereo unspecified) | -15 | 2 | -6 | -6 | . | .
O=C(Cc1ccccc1)NCCCN1CCN(CCCNC(=O)Cc2ccccc2)CC1 | 11* | 1 | 0 | 5 | -5 | -3
CC1CCc2cc(F)ccc2N1C(=O)c1cccs1 (stereo unspecified) | -1 | 0 | -3 | -3 | . | .
CC1CCN(C(=O)CN(c2cccc(F)c2)S(C)(=O)=O)CC1 | -3 | 1 | -7 | 1 | . | .
O=C(O)C1C2C=CC(C3CC23)C1C(=O)O (stereo unspecified) | 10* | 0 | -3 | -1 | -5 | -4
CN1CCCCC(NC(=O)c2cccs2)C1=O (stereo unspecified) | -1 | 1 | . | 2 | . | .
COC(=O)C1=C(C)N(Cc2cccc(C(F)(F)F)c2)C(=NCc2cc(OC)c(OC)c(OC)c2)NC1CCc1ccccc1 (stereo unspecified) | -7 | -1 | . | -12 | . | .
O=C(Nc1cccc(Cl)c1)NN(c1ccccc1)C1CCS(=O)(=O)C1 (stereo unspecified) | -1 | 0 | . | 1 | . | .
CCN(CCNCC(O)COc1ccccc1C(C)C)c1cccc(C)c1 (stereo unspecified) | 17* | -1 | -2 | -1 | 1 | 2
O=S(=O)(c1ccc(F)cc1)N1CCN(CC(O)COCc2ccccc2)CC1 (stereo unspecified) | 1 | 1 | -7 | -7 | . | .
O=C(Cc1ccccc1)NC1CCCCC1 | 7 | 0 | -2 | 6 | . | .
O=C(Cc1cccs1)Nc1nc(-c2ccc(F)cc2F)cs1 | 13* | 1 | -11 | 10 | -6 | -7
CCC1CCCCN1C(=O)c1ccccc1OC1CCN(S(C)(=O)=O)CC1 (stereo unspecified) | -2 | -1 | -3 | -5 | . | .
COc1cc(-c2ccc(NC(=O)CN3CCC(C)CC3)c(OC)c2)ccc1NC(=O)CN1CCC(C)CC1 | 10* | 1 | -2 | 6 | -5 | -7
Cc1cccc[n+]1CC(=O)Nc1ccc([N+](=O)[O-])cc1Cl | 14* | 1 | -4 | 7 | -3 | 0
CCOC(=O)c1cccc(S(=O)(=O)N2CCCC2)c1 | 10* | 1 | -3 | 9 | -8 | -1
CCC(C)NC(=O)CSc1nc2c(sc(=S)n2-c2cc(Cl)ccc2OC)c(=O)[nH]1 (stereo unspecified) | 3 | 2 | 0 | 1 | . | .
CC(=O)Nc1ccc(-c2cc(N)n(-c3ccccc3)n2)cc1 | -27 | 2 | -6 | -50 | . | .
Cc1ccc(S(=O)(=O)Nc2ccc3c(c2)CCC3)cc1 | -1 | 1 | -1 | -2 | . | .
O=C(NC1CCCCC1)c1cc(-n2cnnc2)ccc1Cl | 9.8* | 0 | -4 | -3 | 2 | 4
SMILES | PLC-gamma1 inh | MsrA inh | MsrA act | PLC-beta3 inh | PLCg1 ctr | PLCbeta3 conf
CC(Oc1ccc([N+](=O)[O-])cc1)C(=O)NCC1CCCO1 (stereo unspecified) | 11* | 1 | -2 | 3 | -1 | 4
Cc1ccc(S(=O)(=O)N2OC(c3ccccc3)C[C@H]2CC=C(c2ccccc2)c2ccccc2)cc1 (stereo partly specified) | 1 | . | . | 4 | . | .
COCc1cc(N2CCN(C(=O)OC(C)(C)C)C[C@H]2C)ccc1N1C[C@@H](C)O[C@@H](C)C1 | 2 | -1 | . | -2 | . | .
COc1ccc2nc(NC(=O)C3CCCN(S(=O)(=O)c4cccc5nonc45)C3)sc2c1 (stereo unspecified) | 10* | 2 | -11 | -3 | 0 | -9
C[C@H]1COc2cc(Br)ccc2S(=O)(=O)N1Cc1cn(Cc2ccc(F)cc2)nn1 | 0 | . | . | 1 | . | .
O=C(COC(=O)/C=C/c1ccccc1[N+](=O)[O-])Nc1ccc(OC(F)F)cc1 | 11* | 1 | -5 | 1 | -5 | -3
CCOc1ccc(N(CC(=O)NC2CCCC2)C(=O)CCCC(=O)Nc2ccccn2)cc1 | 5 | 0 | -5 | 15* | 1 | -6
CC(CN1CCOCC1)OC(=O)c1cccc(Br)c1 (stereo unspecified) | 5 | 2 | -2 | 12* | -1 | 1
CC[n+]1c(/C=C/N(C)c2ccccc2)oc2ccc(F)cc21 | 6 | 3 | -7 | 1 | . | .
Cc1ccccc1-c1ccc2c(c1)[C@@H]1C[C@H]3[C@@H](CN1CC2)[C@H](C)OC(C1CCCCC1)N3C (stereo partly specified) | -16 | -1 | . | -23 | . | .
O=C(Nc1ccc(F)c(Cl)c1)c1nsc(Cl)c1Cl | 11* | 1 | -1 | 6 | -9 | -8
c1ccc2c(C3OCC4(CCCC4)CO3)cccc2c1 | 9.6* | 0 | -2 | 2 | -1 | -2
CC(=O)N(c1nc2ccccc2s1)N1C(=O)c2ccccc2C1=O | -6 | 1 | . | -8 | . | .
CCn1c(N2CCC(C)CC2)nc2c1c(=O)n(C)c(=O)n2C | 12* | -1 | -1 | -2 | 0 | 1
C[C@H]1COc2cc(NCCO)ccc2S(=O)(=O)N1 | -3 | -1 | . | -1 | . | .
CCc1n[nH]c2c1/C(=N\O)CC(C)(C)C2 | -1 | 1 | -10 | -3 | . | .
CCCCCc1c(CC)ncn1CCc1ccccc1OC | 1 | -1 | -11 | -1 | . | .
Nc1[nH]c(C(=O)c2ccccc2)c(-c2ccc(Cl)cc2)c1C(=O)c1c[nH]c2ccc(F)cc12 | -11 | 0 | . | -10 | . | .
COc1ccc(C(=O)COC(=O)[C@H](C)Nc2ccc(C(F)(F)F)cc2[N+](=O)[O-])cc1 | 11* | 1 | 0 | 6 | -1 | -3
C=CCN=C1NC(c2cccc(F)c2)C(C(=O)OC)=C(C)N1C (stereo unspecified) | 0 | 1 | . | -2 | . | .
O=C(Nc1nc(-c2ccc(F)cc2)cs1)C1CCCO1 (stereo unspecified) | 12* | -1 | -2 | 3 | -3 | -2
